Source: PubChem BioAssay (several laboratories)
Shown are actives, neighbours in structure and some others; about 6.2% of the full set was active somewhere.
Mot1-301 SUMO: yeast Mot1-301 growth rescue at high temperature, primary screen, SUMOylation pathway inhibitor project, S. cerevisiae, ATP luminescence, 38.5C | growth rescue, % at 18.8 µM | 1% of 320,000 active | AID 2716, 2010 | S. cerevisiae Mot1-301 growth rescue; percent above DMSO median, 100 means doubled;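 active = every valid replicate shows activation above 250% relative to neutral control wells; inactive = the rest, any valid replicate at or below 250%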
H9c2 protect: cardioprotection against H2O2-induced cell death, primary screen, uHTS, H9c2 cells, ATPLite luminescence. H9c2 cardiomyocytes, H2O2 injury protection, 2 h. protection from H2O2 cell death, % at 20 µM. 0.63% of 360,000 active. AID 588492, 2011;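 active = compounds giving at least 50% protection of heart cells from peroxide-induced death in the single-dose screen, raw or plate-pattern-corrected value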
AI-2 QS modul: Vibrio harveyi AI-2 quorum sensing modulators, primary screen, JMH597 strain, luminescence/OD600 ratio; AID 2094, 2009; activity change, % at 7.5 µM; 0.4% of 300,000 active; Vibrio harveyi JMH597 AI-2 luminescence/OD600 ratio, 9 h; hits give low values; strain lacks LuxN and CqsS sensors; 0 = neutral-control median; in the data active = activity change below about -75%, passing the limit was not always enough; inconclusive = no clear call, values can overlap the other calls;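 note: luminescence divided by OD600 gain over 9 h not by final OD600 alone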
AHR act: AHR activators, primary screen, cell-based, luminescence, luciferase reporter, human | Aryl hydrocarbon receptor (Homo sapiens), P35869 | AHR-responsive luciferase reporter cells | activation, % at 5 µM | 2.5% of 320,000 active | AID 2796, 2010; in the data active = activation above about 47%
GRIN3A LBD mod: binders of NR3A ligand-binding domain, primary screen, biophysical, differential scanning fluorimetry, uHTS; Glutamate receptor ionotropic, NMDA 3A (GRIN3A) ligand-binding domain; NR3A LBD differential scanning fluorimetry, Tm shift; 0% = protein alone, 100% = glycine-bound protein; Tm shift relative to glycine control, % at 25 µM; 2.5% of 340,000 active;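 active = melting temperature shift of at least 10% of the positive control shift, at one fixed dose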
NTR1 ag: agonists of human NTR1, primary screen, imaging, U2OS cells, beta-arrestin-GFP, high content. NTR1-U2OS beta-arrestin-GFP spot imaging, agonist mode. activation, % at 20 µM. AID 493036, 2011. 0.17% of 330,000 active;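 active = activation at or above 40% of the spot to cytoplasm intensity ratio, with at least 20 cells analyzed; inconclusive = wells under 20 cells, flagged as cytotoxic or low count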
Target sequence (P30989 whole entry, looked up): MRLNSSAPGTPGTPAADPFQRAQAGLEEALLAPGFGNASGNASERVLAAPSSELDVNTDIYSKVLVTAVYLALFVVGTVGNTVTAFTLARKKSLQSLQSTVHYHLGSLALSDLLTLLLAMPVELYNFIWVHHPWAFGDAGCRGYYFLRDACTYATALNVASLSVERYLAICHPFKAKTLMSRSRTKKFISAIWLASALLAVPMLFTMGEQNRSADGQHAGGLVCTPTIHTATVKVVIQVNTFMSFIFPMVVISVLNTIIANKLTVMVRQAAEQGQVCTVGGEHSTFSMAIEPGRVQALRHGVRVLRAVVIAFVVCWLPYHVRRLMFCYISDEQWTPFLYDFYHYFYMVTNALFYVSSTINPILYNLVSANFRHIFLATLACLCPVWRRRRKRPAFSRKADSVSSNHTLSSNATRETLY
Yeast Mot1 SUMO: growth restoration of Mot1-301 yeast on galactose, dose response, SUMO pathway inhibitor project, whole organism, S. cerevisiae, ATP luminescence, cherry-picked samples. AID 493004, 2010. S. cerevisiae Mot1-301 galactose growth, 24 h; -100 = growth of slx-deleted rescue strain. 2,300 tested, under 10 active. shares compounds with Mot1-301 SUMO. growth activity, percent, % at 42 µM;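 active = Signal drops as the depositor expects, and the fitted half-maximal dose is no more than ten times the top valid tested dose; inconclusive = Poor fit, or a flat curve whose signal drops by 30% to 70%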;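 note: more negative values mean stronger growth rescue toward the control strain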
Large screens that a line does not name were inactive (follow-up assays come after a bar, where shown).

OC[C@@H]1CN(Cc2cccc(C(F)(F)F)c2)C[C@H](n2cnc3c(NC4CC4)ncnc32)O1	none (no result: Mot1-301 SUMO, AI-2 QS modul, AHR act, GRIN3A LBD mod, NTR1 ag)
O=C1CC(c2c[nH]c3ccccc23)C(=O)N1c1ccccc1 (stereo not given)	Mot1-301 SUMO 709 | Yeast Mot1 SUMO inactive
NC(=O)CC(NC(=S)NCc1ccccc1)C(=O)O (stereo not given)	Mot1-301 SUMO 582.5 | Yeast Mot1 SUMO inactive
Clc1ccc(CSc2nnc(CN3CCOCC3)n2-c2ccccc2)cc1Cl	Mot1-301 SUMO 588, AI-2 QS modul inconclusive | Yeast Mot1 SUMO inactive
CC(=O)/C(N)=N/Nc1cccc(Cl)c1	Mot1-301 SUMO 437, GRIN3A LBD mod 20 | Yeast Mot1 SUMO inactive
Cc1sc2ncnc(N3CCC(C(=O)NNC(=O)COc4ccccc4Cl)CC3)c2c1C	none
COC(=O)CNC(=O)CSc1ccccn1	Mot1-301 SUMO active | Yeast Mot1 SUMO inactive
COc1ccc2cc(C(=O)Nc3ccc(Cl)cc3)sc(=O)c2c1OC	Mot1-301 SUMO 752.4, GRIN3A LBD mod 22.2 | Yeast Mot1 SUMO inactive
Cc1cccc(C)c1NC(=O)c1csc(COCCO)n1	none (no result: Mot1-301 SUMO, AI-2 QS modul, AHR act, GRIN3A LBD mod, NTR1 ag)
CCN1C(=NCc2cccc(Cl)c2)N[C@@H](c2cccc(F)c2)C(C(=O)OC)=C1C	Mot1-301 SUMO 772.6 | Yeast Mot1 SUMO inactive
CCCCN(C(=O)c1oc2ccc(OCC)cc2c1C)c1c(N)n(CCCC)c(=O)[nH]c1=O	none
CCOC(=O)c1sc(NC(=O)CSc2n[nH]c(-c3ccccc3)n2)c(C#N)c1C	Mot1-301 SUMO 472, GRIN3A LBD mod 27 | Yeast Mot1 SUMO inactive
CC(=O)OCC(=O)Nc1ccc(C(C)=O)cc1	none
COc1ccc(C(C)NC(=O)c2ccncc2)cc1 (stereo not given)	none
CC1=C(C(=O)Nc2cc(C(=O)N3CCC(C)CC3)ccc2C)SCCO1	none
Cc1ccc2nc3c(cc2c1)c(NC(=O)C(C)(C)C)nn3CC(C)C	none
COc1ccc(N2C(=O)C3CCCN3C2c2ccccc2F)cc1 (stereo not given)	none
Cc1cccc(NC(=S)NC(=O)/C=C/c2ccco2)c1	Mot1-301 SUMO 705.8 | Yeast Mot1 SUMO inactive
CCOC(=O)c1cnc2c(C)c(Cl)ccc2c1N1CCOCC1	Mot1-301 SUMO 828.0 | Yeast Mot1 SUMO inactive
Nc1ccc(Nc2nc(-c3cc4ccccc4oc3=O)cs2)cc1	none
COc1cc(S(=O)(=O)Nc2cccc(C)c2)ccc1N=Cc1c(C)[nH]n(-c2ccccc2)c1=O	none (no result: H9c2 protect, GRIN3A LBD mod)
Cc1cc(NC(=O)c2ccc3c(c2)C(=O)N(C(C)(C)C)C3=O)no1	Mot1-301 SUMO 446.7 | Yeast Mot1 SUMO inactive
CCOc1ccc(N2C(=O)CC(N3CCN(C(=O)CN4CCCC4)CC3)C2=O)cc1 (stereo not given)	none
CCN1CCN(c2ncnc3c2c(-c2ccccc2)cn3-c2ccc(F)cc2)CC1	none
Cc1n[nH]c(C)c1S(=O)(=O)N(CC(=O)NC1CCCC1)c1ccc(C(C)C)cc1	Mot1-301 SUMO 634 | Yeast Mot1 SUMO inactive
O=C(NCc1nc(-c2ccccc2)no1)c1cccs1	Mot1-301 SUMO 499.4, AI-2 QS modul -78.8 | Yeast Mot1 SUMO inactive
O=C(C1CC(=O)N(c2ccc(F)cc2)C1)N1CCC(c2nc3ccccc3[nH]2)CC1 (stereo not given)	none
COc1ccccc1-c1sc2ccccc2c1-c1ccc2c(c1)OCO2	Mot1-301 SUMO 997.9 | Yeast Mot1 SUMO inactive
CCc1nnc(NC(=O)CSc2nc3c(cc2C#N)CCCC3)s1	Mot1-301 SUMO 736 | Yeast Mot1 SUMO inactive
Cc1ccsc1C(=O)NCCc1ccc(S(N)(=O)=O)cc1	Mot1-301 SUMO 765 | Yeast Mot1 SUMO inactive
COCCn1c(N)c(N(Cc2ccccc2)C(=O)CN2C(=O)NC(C)(c3ccccc3)C2=O)c(=O)[nH]c1=O (stereo not given)	Mot1-301 SUMO 531 | Yeast Mot1 SUMO inactive
CCOc1ccc(C(=O)Nc2ccc(C(F)(F)F)n(C)c2=O)cc1	Mot1-301 SUMO active | Yeast Mot1 SUMO inactive
CN(CCOc1ccc(Cl)cc1)CC(=O)Nc1ccc(OC(F)F)cc1	Mot1-301 SUMO 403.4 | Yeast Mot1 SUMO inactive
Cc1ccc(O)c(Cc2cc(C)cc(Cc3cc(C)ccc3O)c2O)c1	none (no result: Mot1-301 SUMO, AI-2 QS modul, AHR act, GRIN3A LBD mod, NTR1 ag)
O=C(CCSc1nnc(-c2ccncc2)o1)Nc1ccc(Cl)cc1	Mot1-301 SUMO 450.0 | Yeast Mot1 SUMO inactive
COc1ccc(N2CCN(Cc3cc(=O)c(OCC(=O)NC4CCCC4)co3)CC2)cc1	none (no result: Mot1-301 SUMO)
O=C(c1ccco1)N1CCN(Cc2nnc(-c3ccccc3F)o2)CC1	none
Oc1ccc2ccccc2c1/C=N/c1nc2c(s1)CCCC2	none
O=C(N/N=C/c1cccnc1)c1cc(-c2ccccc2)nc2ccccc12	none
O=C(CNC(=O)c1nc[nH]c1C(=O)N1CCNCC1)OCc1ccccc1	none
CC(NC(=O)c1cccs1)c1ccc(Br)cc1 (stereo not given)	Mot1-301 SUMO 800 | Yeast Mot1 SUMO inactive
O=[N+]([O-])c1ccc(Nc2ccc(F)cc2)nc1	none (no result: NTR1 ag)
c1ccc(COc2cccc(-c3cc4nc(NCCc5ccncc5)ccn4n3)c2)cc1	none (no result: Mot1-301 SUMO, AI-2 QS modul, AHR act, GRIN3A LBD mod, NTR1 ag)
Cc1ccc(CC(=O)NCCc2ccc(S(N)(=O)=O)cc2)cc1	none
CC1CCN(C(=O)CNS(=O)(=O)c2ccc(Br)s2)CC1	none
Cc1cc(S(=O)(=O)N2CCCC(N3CCOCC3)C2)c(C)cc1Cl (stereo not given)	Mot1-301 SUMO 421.2 | Yeast Mot1 SUMO inactive
CCN(C(=O)COC(=O)c1ccccc1Nc1ccccc1)c1c(N)n(Cc2ccccc2)c(=O)[nH]c1=O	none (no result: Mot1-301 SUMO, AI-2 QS modul, AHR act, NTR1 ag)
COc1ccc(Nc2nc3cc(C)ccc3cc2C#N)c(OC)c1	none
CC(C)Cc1cc(CN2CCC(CO)(Cc3ccccc3)CC2)[nH]n1	Mot1-301 SUMO 455.4 | Yeast Mot1 SUMO inactive
O=C(NCCO)c1ccc(Oc2ccc(C(F)(F)F)cc2[N+](=O)[O-])cc1	none
